Records with an inconclusive call do not appear. Unmarked numbers belong to inactive results. Active and inactive are the calls of the source. Calls follow the shape of the dose curve; as a rule, active = well fitted inhibition curve with a large enough effect; inconclusive = small, poorly fitted or top-dose-only effect; inactive = flat fitted curve, though single readings scatter.
experiment: BET inhibitor-based combinations targeting novel dependencies in MECOM-rearranged (r) AML: AML-191 cell line (AID 2202236; also: nearly all actives have a fitted effect of over 35% in size;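 as to viability (% of control): plate controls were vehicle wells for no effect and wells without cells for full effect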); settings: AML-191 viability, CellTiter-Glo luminescence, 48 h; series mostly up to 46 µM
Description: Ecotropic viral insertion site 1 (EVI1) is located on chromosome 3q26.2 as part of the MECOM (MDS and EVI1 complex) locus. Under normal hematopoiesis, EVI1 is a regulator of hematopoietic stem cell maintenance and self-renewal and EVI1 levels decrease as the cells differentiate. In approximately 5-10% of de novo acute myeloid leukemia (AML) EVI1 is aberrantly expressed, including Chromosomal inv(3)(q21;q26.2) or t(3;3)(q21;q26.2) alterations (MECOM-r) that account for about 50% of AML with EVI1 overexpression 31. AMLs with high levels of EVI1 have a poor prognosis and an overall survival time averaging between 10-14 months. EVI1 overexpression confers resistance in leukemia cells, highlighting the need to develop new targeted therapies for EVI1 overexpressing AMLs.
Here, we performed an unbiased chemical drug screening by evaluating the single agent activity of a collection of 2,480 oncology-focused, approved and investigational drugs (NCATS Mechanism Interrogation Plates, MIPE v5.0) against a panel of seven AML cell lines. These included four MECOM-r cell-lines (AML-191, AML-194, UCSD-AML1 and HNT-34) and three non-MECOM-r AMLs (MV4-11, OCI-AML3 and SET-2). Exploiting the mechanistic redundancy built in the library, we identified target-level sensitivities in MECOM-r AML cells and relative activity as compared to other AML subtypes.
A collection of 2480 mechanistically annotated dugs (MIPE v5.0) was used to screen four 3q26.2 rearranged AML cell lines and three non-3q26.2 rearranged AML cell lines. This library purposely exploits redundancy by including multiple inhibitors of key onco-targets, while simultaneously encompassing mechanistic diversity, targeting more than 800 distinct mechanisms of action. Briefly, cells were seeded in 5 uL of growth media using a Multidrop Combi dispenser into 1536 well white polystyrene tissue culture treated plates (Corning) at a density of 500cells/well. For each cell-line, for each of the 2480 drugs in MIPE v5.0 library, an 11-point dose curve was generated via a 1536 pin-tool. Plates were incubated for 48 hr at standard incubator conditions, covered by a stainless steel gasketed lid to prevent evaporation. Cell viability was determined by luminescence based, Cell Titer Glo assay (Promega). In detail, 3 uL of Cell Titer Glo were added to each well and plates were incubated at room temperature for 15 min with a stainless-steel lid in place. Luminescence readings were taken using a Viewlux (PerkinElmer) with a 2 s exposure time per plate. Compound dose-response curves were normalized to DMSO and empty well controls on each plate. Quantitative drug activity data from dose-response curves was determined utilizing area Under the Curve (AUC) and Z-transformed AUC (Z-AUC, a mean-centering transformation applied to each individual cell-line screened).
Potency is read from the fitted curve at half-maximal effect.

Row | Structure (SMILES) | Potency | viability (% of control)
1 | COc1ccc2[nH]c3c(c2c1)CCN[C@]31CS[C@@H]2c3c(OC(C)=O)c(C)c4c(c3[C@H](COC1=O)N1[C@@H]2[C@H]2c3c(cc(C)c(OC)c3O)C[C@@H]([C@@H]1O)N2C)OCO4 | 4.8 nM (active) | 
2 | N#CC(c1ccnc(NCCc2cccnc2)n1)c1nc2ccccc2s1 (stereo not given) | 16600 nM (active) | 
3 | CNC(=O)[C@H](Cc1c[nH]c2ccccc12)NC(=O)[C@@H](CC(=O)NO)CC(C)C | inactive | 
4 | CC1=C2C[C@H]3[C@@H](CC[C@@H]4C[C@H](NS(C)(=O)=O)CC[C@@]43C)[C@@H]2CC[C@@]2(C1)O[C@@H]1C[C@H](C)CN[C@H]1[C@H]2C | 20900 nM (active) | 
5 | C#C[C@]1(O)CC[C@H]2[C@@H]3CCc4cc(O)ccc4[C@H]3CC[C@@]21C | 14800 nM (active) | 
6 | O=C(/C=C/c1cccnc1)NCCCCC1CCN(C(=O)c2ccccc2)CC1 | 5.9 nM (active) | 
7 | CCS(=O)(=O)N1CCC(C(C)n2c(C)c(C(=O)NCc3c(OC)cc(C)[nH]c3=O)c3ccccc32)CC1 (stereo not given) | inactive | 
8 | O=C(CCCCCCC(=O)N/N=C/c1ccc(N(c2ccccc2)c2ccccc2)cc1)NO | 6610 nM (active) | 
9 | COc1ccnc(CS(=O)c2nc3ccc(OC(F)F)cc3[nH]2)c1OC (stereo not given) | inactive | 
10 | CN(C)C(N)=NC(=N)N | inactive | 
11 | COCCNc1cc(NC(=O)N2CCCc3cc(CN4CCN(C)CC4=O)c(C=O)nc32)ncc1C#N |  | 96.5% [at 8.46 µM]
12 | COc1cc(C)c(/C=C/C(C)=C/C=C/C(C)=C/C(=O)O)c(C)c1C | 1860 nM (active) | 
13 | CCc1cnn2c(NCc3ccc[n+]([O-])c3)cc(N3CCCC[C@H]3CCO)nc12 | 26.3 nM (active) | 
14 | CC(c1cc2ccccc2s1)N(O)C(N)=O (stereo not given) | inactive | 
15 | C[C@H]1CN(C2COC2)CCN1c1ccc(Nc2cc(-c3ccnc(N4CCn5c(cc6c5CC(C)(C)C6)C4=O)c3CO)cn(C)c2=O)nc1 | inactive | 
16 | C[N+](C)(C)CC(=O)O | inactive | 
17 | CCCCc1ccc2nc(NC(=O)OC)[nH]c2c1 | 118 nM (active) | 
18 | CC(C)n1cc(-c2ccc3c(c2)N(C)CC3)c2c(NS(=O)(=O)c3ccn(C)n3)ccnc21 | inactive | 
19 | CN1CCN(c2ccc3nc(-c4c(N)c5c(F)cccc5[nH]c4=O)[nH]c3c2)CC1 | 1860 nM (active) | 
20 | COc1ncc(-c2ccc3nccc(-c4ccnnc4)c3c2)cc1NS(=O)(=O)c1ccc(F)cc1F | 209 nM (active) | 

Row | Structure (SMILES) | Potency | viability (% of control)
21 | CN[C@@H]1C[C@H]2O[C@@](C)([C@@H]1OC)n1c3ccccc3c3c4c(c5c6ccccc6n2c5c31)C(=O)N[C@H]4O | 605 nM (active) | 
22 | COCCOC(=O)N1CCN(S(=O)(=O)c2cc(F)c(Oc3ccc(Cl)cc3)c(F)c2)C(C(=O)NO)C1 (stereo not given) | 8330 nM (active) | 
23 | C=CC(=O)N1CC(N2CCN(C(=O)CNc3cc(C4(C)CC4)c(Cl)cc3O)CC2)C1 | inactive | 
24 | CC(C)(C)NC(=O)c1cncn1C1CCN(c2ccc(-c3nnc(C(F)(F)F)o3)cn2)CC1 | 13200 nM (active) | 
25 | O=C(/C=C\n1cnc(-c2cc(C(F)(F)F)cc(C(F)(F)F)c2)n1)NNc1ccccn1 | 525 nM (active) | 
26 | CNC(=O)[C@@H](NC(=O)[C@H](CC(C)C)[C@H](O)C(=O)NO)C(C)(C)C | 20900 nM (active) | 
27 | Cc1[nH]c2ccccc2c1CCNCc1ccc(/C=C/C(=O)NO)cc1 | 83.3 nM (active) | 
28 | Clc1cccc(C(c2ccc3nc[nH]c3c2)n2ccnc2)c1 (stereo not given) | inactive | 
29 | COCCNCc1ccc(-c2cc3nccc(Oc4ccc(NC(=S)NC(=O)Cc5ccc(F)cc5)cc4F)c3s2)nc1 | 2350 nM (active) | 
30 | Cc1onc(-c2ccc(F)cc2)c1COc1ccc(C(=O)N2CCS(=O)(=O)CC2)cn1 | inactive | 
31 | CC(=O)NCC(=O)N1[C@@H]2CC[C@H]1c1ccc(Nc3ncc(C(F)(F)F)c(NC4CCC4)n3)cc12 | 833 nM (active) | 
32 | Cc1[nH]cnc1CN1CCN(C(=O)N[C@@H](CC(C)C)C(=O)O)[C@@H](Cc2ccccc2)C1=O | inactive | 
33 | Clc1ccc(CCC(Cn2ccnc2)Sc2c(Cl)cccc2Cl)cc1 (stereo not given) | inactive | 
34 | Cc1oc(=O)oc1CN1CCN(c2cc3c(cc2F)c(=O)c(C(=O)O)c2n3C(C)S2)CC1 (stereo not given) | inactive | 
35 | CC/C(=C(/c1ccc(/C=C/C(=O)O)cc1)c1ccc2[nH]ncc2c1)c1ccc(F)cc1Cl | inactive | 
36 | CC(=O)N1c2ccc(-c3ccc(C(=O)O)cc3)cc2[C@H](Nc2ccc(Cl)cc2)C[C@@H]1C | 468 nM (active) | 
37 | COc1cc([C@@H]2c3cc4c(cc3[C@@H](O[C@@H]3O[C@@H]5CO[C@@H](C)O[C@@H]5[C@H](O)[C@@H]3O)[C@H]3COC(=O)[C@H]23)OCO4)cc(OC)c1O | 1320 nM (active) | 
38 | COc1ccnc2[nH]cc(C(=O)C(=O)N3CCN(C(=O)c4ccccc4)C[C@H]3C)c12 | inactive | 
39 | CC[C@H](C)C(=O)O[C@H]1C[C@H](O)C=C2C=C[C@H](C)[C@H](CC[C@@H](O)C[C@@H](O)CC(=O)O)[C@H]21 | inactive | 
40 | COC(=O)[C@H]1[C@@H](O)[C@@]2(O)c3c(OC)cc(O[C@@H]4O[C@@H]([C@@H](O)CO)CO[C@H]4OC)cc3O[C@@]2(c2ccc(OC)cc2)[C@@H]1c1ccccc1 | inactive | 

Reference: PubChem BioAssay (NCATS)
